# Source: PubChem BioAssay
# Where “and” joins values, the source holds several entries; their conditions need not be identical. Identical values can stand only once. For some of these results: Results with a measured potency or affinity are listed apart. Calls of active or inactive are those of the source.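 The calls were made as follows, unless noted: active = compounds killing one labelled cell type while sparing the other, by normalised counts and ratio limits, not self-fluorescent; inactive = the rest.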
# Key:
# [1] = differential killing of epithelial or mesenchymal cells, primary screen, imaging, PC-3E GFP, TEM4-18 mCherry, co-culture (AID 1345086); details: imaging cell counts, at 1 µM; for red/green cell ratio (normalised): actives lie on both sides, counts scaled to control wells, 1 = unselective;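 as to all read-outs here: cells exposed to compound for 72 h before imaging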;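 as to red/green cell ratio (normalised): normalised mesenchymal count divided by normalised epithelial count so high means epithelial killing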
# [2] = suppressors of polyQ aggregation in yeast, 75Q-TubU reporter (AID 1593); details: Yeast 75Q polyglutamine aggregation reporter
# [3] = rescue of polyQ-huntingtin neuronal dysfunction in worms, whole organism, C. elegans mechanosensory neurons, N-terminal huntingtin (AID 1599); details: touch response, stronger effect = higher value
# [4] = inhibitors of mitochondrial cytochrome c release, biochemical, purified mitochondria (AID 1603); details: stronger effect = lower value;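 also: mouse liver mitochondria challenged with calcium chloride; signal normalized to the plate average as 100%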
# [5] = inhibitors of polyQ protein aggregation (AID 1604); details: polyglutamine-induced protein aggregation inhibition assay; stronger effect = higher value; tested at 2.5 µM
# [6] = enhancers of glutamate uptake in motor neurons, MN-1 cell line (AID 1612); details: MN-1 motor neuron cells, stronger effect = higher value;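 also: tested at 1 µM final; 0% = mean of DMSO vehicle wells on each plate; positive means more glutamate uptake than control and negative means less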
# [7] = suppressors of polyglutamine aggregation in yeast, 75Q-TubH (AID 1616); details: S. cerevisiae 75Q-TubH polyglutamine aggregation suppression; stronger effect = higher value
# [8] = circadian clock period modulators, cell-based, LOPAC library, luminescence reporter (AID 2774; call rule not given here;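 also: values are relative to mean of DMSO wells on each plate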); details: circadian reporter cells, at 7 µM, actives lie on both sides
# [9] = Cy5 fluorescence quenching or enhancement artefacts, artefact control for HCV NS3 helicase inhibitor project, biochemical, LOPAC1280 (AID 687037; call rule not given here); details: Cy5-DNA-NS3h complex fluorescence interference counterscreen
# [10] = system: Aerobactin synthetase IucA (Klebsiella pneumoniae); test: IucA aerobactin synthetase inhibitors, biochemical, Tocris library, absorbance (AID 1345561; call rule not given here;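 also: 100% = enzyme without compound and 0% = no enzyme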); details: purified IucA enzyme assay, absorbance (OD) read-out; stronger effect = lower value;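 tested at 8 µM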
# [11] = sensitizers of A549 cells to miR-34 induction, primary screen, imaging, A549 dox-inducible miR-34, nuclei and caspase counts (AID 1347080;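 active = compounds whose cell count with miR-34 switched on is under 0.7 times the count with it off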); details: A549 miR-34 inducible, Hoechst nuclei count, 48 h
# [12] = inhibitors of Cryptococcus chitosan production, flow cytometry, Cibacron Brilliant Red staining (AID 1347148; call rule not given here;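 also: compound exposure lasted three days at 37 degrees C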); details: Cryptococcus neoformans chitosan, stronger effect = lower value; at 10 µM unless noted
# [13] = molecular target: Mitogen-activated protein kinase 7 (Homo sapiens) (UniProt Q13164); test: ERK5 transactivation activators in reporter cells, primary screen, cell-based, HTS (AID 1508626;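 active = luciferase signal above three times the same-plate solvent-only control wells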;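 also: luciferase driven by Gal4-ERK5 fusion binding five Gal4 sites before minimal TATA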); details: HeLa Gal4-ERK5 transactivation, 18 h, at 5 µM, stronger effect = higher value
# [14] = viability rescue of complex I mutant cybrids, primary screen, cell-based, galactose medium, ATP luminescence (AID 1645843;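 active = z-score of at least 1.8 in each of two replicates, scored against plate mean and spread of sample wells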;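 also: positive z means more ATP and so rescue of galactose-driven cybrid death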); details: complex I mutant cybrid cells, 72 h, stronger effect = higher value
# [15] = measured here: epithelial PC-3E GFP cell survival
# [16] = measured here: mesenchymal TEM4-18 mCherry cell survival
# [17] = stronger effect = lower value, cell number ratio, induced over uninduced
# [18] = measured here: relative caspase fold change +Dox/-Dox
# Mitogen-activated protein kinase 7 (Homo sapiens), sequence (Q13164 whole entry, looked up, the tested form may be a part): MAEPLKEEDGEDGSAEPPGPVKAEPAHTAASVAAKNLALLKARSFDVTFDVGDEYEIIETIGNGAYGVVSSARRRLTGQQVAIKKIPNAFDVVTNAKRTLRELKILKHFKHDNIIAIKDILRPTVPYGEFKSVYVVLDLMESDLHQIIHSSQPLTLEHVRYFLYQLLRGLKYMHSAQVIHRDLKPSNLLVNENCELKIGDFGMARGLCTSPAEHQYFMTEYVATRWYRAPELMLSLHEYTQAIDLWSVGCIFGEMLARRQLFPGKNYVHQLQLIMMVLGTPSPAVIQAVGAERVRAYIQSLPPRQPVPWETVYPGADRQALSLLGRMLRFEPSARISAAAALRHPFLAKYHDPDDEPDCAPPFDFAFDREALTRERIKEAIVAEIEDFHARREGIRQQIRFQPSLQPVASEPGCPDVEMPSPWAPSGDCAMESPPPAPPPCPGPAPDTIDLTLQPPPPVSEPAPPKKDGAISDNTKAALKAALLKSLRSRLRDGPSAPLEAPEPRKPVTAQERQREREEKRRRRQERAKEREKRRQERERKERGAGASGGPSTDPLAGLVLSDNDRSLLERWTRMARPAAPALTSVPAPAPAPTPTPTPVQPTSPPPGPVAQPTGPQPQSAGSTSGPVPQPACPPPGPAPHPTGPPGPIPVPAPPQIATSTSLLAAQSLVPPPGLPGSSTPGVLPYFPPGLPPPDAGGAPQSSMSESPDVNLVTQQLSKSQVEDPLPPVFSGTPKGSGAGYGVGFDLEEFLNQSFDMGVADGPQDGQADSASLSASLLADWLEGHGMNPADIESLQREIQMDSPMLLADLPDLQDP
smiles,measurement,setting,value
O=C(/C=C/c1ccccc1)O[C@H]1C[C@@H](O)[C@]2(O)C=CO[C@@H](O[C@@H]3O[C@H](CO)[C@@H](O)[C@H](O)[C@H]3O)C12 (stereo not given in full),red/green cell ratio (normalised),[1],1.09 (inactive)
same,normalised cell number,[1]; [15],0.87
same,normalised cell number,[1]; [16],0.95
COc1ccc(-c2cc(=O)c3c(O)c(OC)c(O[C@H]4O[C@H](CO[C@@H]5O[C@@H](C)[C@H](O)[C@@H](O)[C@H]5O)[C@@H](O)[C@H](O)[C@H]4O)cc3o2)cc1,red/green cell ratio (normalised),[1],0.98 (inactive)
same,normalised cell number,[1]; [15],1.05
same,normalised cell number,[1]; [16],1.03
COC(=O)c1cc(OC)cc(OC(=O)c2c(O)cc3cc(C)oc(=O)c3c2O)c1O,red/green cell ratio (normalised),[1],0.92 (inactive)
same,normalised cell number,[1]; [15],0.94
same,normalised cell number,[1]; [16],0.86
O=C(O)CS,red/green cell ratio (normalised),[1],1.05 (inactive)
same,normalised cell number,[1]; [15],1.25
same,normalised cell number,[1]; [16],1.3
CC1CC(=O)c2c(cc3c(-c4c(O)cc(O)c5c(O)c6c(cc45)OC(C)CC6=O)c(O)cc(O)c3c2O)O1 (stereo not given),red/green cell ratio (normalised),[1],0.92 (inactive)
same,normalised cell number,[1]; [15],1.06
same,normalised cell number,[1]; [16],0.98
CC(=O)OCC1O[C@H](Sc2ccc(C)cc2)[C@@H]2[C@@H](OC(=O)N2C(C)=O)C1OC(C)=O (stereo not given in full),red/green cell ratio (normalised),[1],0.77 (inactive)
same,normalised cell number,[1]; [15],1.36
same,normalised cell number,[1]; [16],1.05
COC1=CC(=O)OC1(O)C(C)C (stereo not given),red/green cell ratio (normalised),[1],1.07 (inactive)
same,normalised cell number,[1]; [15],0.83
same,normalised cell number,[1]; [16],0.89
CC(=O)OCC(=O)[C@H]1CCC2C3CC=C4C[C@@H](O)CC[C@]4(C)C3CC[C@@]21C (stereo not given in full),red/green cell ratio (normalised),[1],0.94 (inactive)
same,normalised cell number,[1]; [15],0.99
same,normalised cell number,[1]; [16],0.93
Cc1cc2c(CO)cc(O)cc2o1,red/green cell ratio (normalised),[1],1 (inactive)
same,normalised cell number,[1]; [15],0.92
same,normalised cell number,[1]; [16],0.92
CC(CC(=O)N1C(=O)OC[C@H]1c1ccccc1)N1C(=S)OC[C@@H]1c1ccccc1 (stereo not given in full),red/green cell ratio (normalised),[1],0.97 (inactive)
same,normalised cell number,[1]; [15],1.02
same,normalised cell number,[1]; [16],0.99
C=C1C(=O)O[C@@H]2C(=O)O[C@@H](CCCCCCCC)[C@H]12,red/green cell ratio (normalised),[1],0.86 (inactive)
same,normalised cell number,[1]; [15],1.04
same,normalised cell number,[1]; [16],0.89
CO/N=C1/C[C@]2(C[C@@H]3C[C@@H](C/C=C(\C)C[C@@H](C)/C=C/C=C4\COC5[C@H](O)C(C)=C[C@@H](C(=O)O3)[C@]45O)O2)O[C@H](/C(C)=C/C(C)C)[C@H]1C (stereo not given in full),red/green cell ratio (normalised),[1],1.32 (inactive)
same,normalised cell number,[1]; [15],1
same,normalised cell number,[1]; [16],1.32
COc1ccc(-c2cc(=O)c3c(O)cc(OC)cc3o2)cc1,red/green cell ratio (normalised),[1],1.15 (inactive)
same,normalised cell number,[1]; [15],1.08
same,normalised cell number,[1]; [16],1.24
CCC(CCC(C)[C@H]1CCC2C3CC=C4C[C@@H](O)CC[C@]4(C)C3CC[C@@]21C)C(C)C (stereo not given in full),red/green cell ratio (normalised),[1],1.04 (inactive)
same,normalised cell number,[1]; [15],1.04
same,normalised cell number,[1]; [16],1.08
Clc1ccc(Br)cc1/C=C/C1CCCNC1 (stereo not given),red/green cell ratio (normalised),[1],0.95 (inactive)
same,normalised cell number,[1]; [15],1.16
same,normalised cell number,[1]; [16],1.1
CC(=C\C(=O)O)/C=C(\C)C[C@H](C)CCCC[C@H]1OC(=O)[C@@H]1CO,red/green cell ratio (normalised),[1],1 (inactive)
same,normalised cell number,[1]; [15],0.95
same,normalised cell number,[1]; [16],0.95
CC(=O)O[C@H]1CC[C@@]2(C)C(CC[C@]3(C)C2CC=C2C4CC(C)(C)CC[C@]4(C)CC[C@]23C)C1(C)C (stereo not given in full),red/green cell ratio (normalised),[1],1.1 (inactive)
same,normalised cell number,[1]; [15],1.04
same,normalised cell number,[1]; [16],1.15
OCC1O[C@H](O[C@H]2OC(CO)[C@@H](O)[C@@H](O)C2O)C(O)[C@H](O)[C@@H]1O (stereo not given in full),red/green cell ratio (normalised),[1],1.12 (inactive)
same,normalised cell number,[1]; [15],1.01
same,normalised cell number,[1]; [16],1.13
O=C(Cc1ccncc1)c1ccc(F)cc1,red/green cell ratio (normalised),[1],1.16 (inactive)
same,normalised cell number,[1]; [15],0.82
same,normalised cell number,[1]; [16],0.95
C[C@]12CCC3c4ccc(OC(=O)c5ccccc5)cc4CCC3C1CC[C@@H]2O (stereo not given in full),red/green cell ratio (normalised),[1],1.1 (inactive)
same,normalised cell number,[1]; [15],1
same,normalised cell number,[1]; [16],1.1
O=C1C=CC2(Oc3cccc4cccc(c34)O2)[C@H]2[C@H]1[C@@H](O)CC[C@H]2O,red/green cell ratio (normalised),[1],1.07 (inactive)
same,normalised cell number,[1]; [15],0.95
same,normalised cell number,[1]; [16],1.01
CN(C(=O)c1ccccc1)C1C(O[C@@H]2OC(COS(=O)(=O)O)C(NC(=O)c3ccccc3)[C@H](OS(=O)(=O)O)[C@H]2OS(=O)(=O)O)OC2C[C@@H](NC(=O)c3ccccc3)[C@@H](OC3C(NC(=O)c4ccccc4)C[C@@H](NC(=O)c4ccccc4)[C@H](OS(=O)(=O)O)[C@H]3OS(=O)(=O)O)OC2C1OS(=O)(=O)O (stereo not given in full),red/green cell ratio (normalised),[1],1 (inactive)
same,normalised cell number,[1]; [15],1.06
same,normalised cell number,[1]; [16],1.06
CC1(C)C2CC(=O)[C@@]3(C)C4=CC(=O)O[C@@H](C(=O)O)[C@]4(C)CCC3[C@@]2(C)[C@@H](O)C[C@H]1O (stereo not given in full),red/green cell ratio (normalised),[1],0.95 (inactive)
same,normalised cell number,[1]; [15],1.05
same,normalised cell number,[1]; [16],0.99
CC(C)(C)OC(=O)NCCCC(NC(=O)C(Cc1ccccc1)NC(=O)OC(C)(C)C)C(=O)O (stereo not given),red/green cell ratio (normalised),[1],0.88 (inactive)
same,normalised cell number,[1]; [15],1.24
same,normalised cell number,[1]; [16],1.1
O=C(O)CNC(=O)c1ccc([C@H](O)c2ccccc2)cn1,red/green cell ratio (normalised),[1],0.86 (inactive)
same,normalised cell number,[1]; [15],1.15
same,normalised cell number,[1]; [16],0.99
O=C1CC[C@]23/C=C/C(=O)NCCCCNCCCNC(=O)/C=C/c4ccc(c2c4)O[C@@H]3C1,red/green cell ratio (normalised),[1],0.81 (inactive)
same,normalised cell number,[1]; [15],1.1
same,normalised cell number,[1]; [16],0.89
COc1c(N2CC[C@@H](CN)C2)c(F)cc2c(=S)c(C(=O)O)cn(C3CC3)c12,red/green cell ratio (normalised),[1],1.12 (inactive)
same,normalised cell number,[1]; [15],1.08
same,normalised cell number,[1]; [16],1.2
C/C=C/CC(C)C(O)C1C(=O)NC(CC)C(=O)N(C)CC(=O)N(C)C(CC(C)C)C(=O)NC(C(C)C)C(=O)N(C)C(CC(C)C)C(=O)NC(C)C(=O)NC(C)C(=O)N(C)C(CC(C)C)C(=O)N(C)C(CC(C)C)C(=O)N(C)C(C(C)C)C(=O)N1C (stereo not given),score,[2],1.51
same,rescue above control,[3],1.62
same,cytochrome c release ratio,[4],0.93
same,inhibition of aggregation,[5],77.8%
same,glutamate uptake change,[6],-28.6%
same,aggregation suppression score,[7],1.73
same,period change,[8],-0.005 h (inactive)
same,fluorescence ratio (interference),[9],0.9 (inactive)
same,red/green cell ratio (normalised),[1],0.77 (inactive)
same,normalised cell number,[1]; [15],0.27
same,normalised cell number,[1]; [16],0.21
same,remaining activity,[10],111% (inactive)
same,fold change,[11]; [17],1.04 (inactive) and 1.06 (inactive) and 0.898 (inactive)
same,fold change,[11]; [18],1.1 and 0.674 and 2.07
same,fold fluorescence,[12],18.1 [at 41.6 µM] (inactive)
C/C=C/c1cc2c(c(=O)o1)C(=O)[C@@H](O)[C@H](C)O2,red/green cell ratio (normalised),[1],1.02 (inactive)
same,normalised cell number,[1]; [15],0.9
same,normalised cell number,[1]; [16],0.92
O=C(O)C1O[C@@H](O)[C@@H](O)[C@@H](O)C1O (stereo not given in full),red/green cell ratio (normalised),[1],0.93 (inactive)
same,normalised cell number,[1]; [15],1.22
same,normalised cell number,[1]; [16],1.13
COC(=O)CCC(C)[C@H]1CCC2C3C(C[C@H](O)[C@@]21C)[C@@]1(C)CC[C@@H](O)C[C@H]1C[C@H]3O (stereo not given in full),red/green cell ratio (normalised),[1],1.15 (inactive)
same,normalised cell number,[1]; [15],0.89
same,normalised cell number,[1]; [16],1.02
NCCOB(c1ccccc1)c1ccccc1,red/green cell ratio (normalised),[1],1.1 (inactive)
same,normalised cell number,[1]; [15],0.8
same,normalised cell number,[1]; [16],0.89
same,remaining activity,[10],110% (inactive)
same,fold change,[11]; [17],0.925 (inactive)
same,fold change,[11]; [18],0.886
same,cell count,"[11]; measured here: total cells with miR-34 induction, stronger effect = lower value",8820
same,cell count,[11]; measured here: total cells without miR-34 induction,9540
same,luciferase signal,[13],120 AU (inactive)
same,z-score,[14],1.9 (inactive)
C[C@H](Oc1ccc(Oc2ccc3ncc(Cl)nc3c2)cc1)C(=O)O,red/green cell ratio (normalised),[1],0.92 (inactive)
same,normalised cell number,[1]; [15],1.29
same,normalised cell number,[1]; [16],1.18
OC[C@H]1O[C@H](OCCCc2ccc(O)cc2)[C@H](O)[C@@H](O)[C@@H]1O,red/green cell ratio (normalised),[1],1.19 (inactive)
same,normalised cell number,[1]; [15],0.9
same,normalised cell number,[1]; [16],1.07
C#C[C@]1(O)CC[C@@H]2C3[C@H](C)CC4=C(CCC(=O)C4)[C@H]3CC[C@@]21C (stereo not given in full),red/green cell ratio (normalised),[1],1.13 (inactive)
same,normalised cell number,[1]; [15],1.07
same,normalised cell number,[1]; [16],1.21
CC1(C)S[C@@H]2[C@H](NC(=O)C(N)c3ccc(O)cc3)C(=O)N2[C@H]1C(=O)O (stereo not given in full),red/green cell ratio (normalised),[1],0.84 (inactive)
same,normalised cell number,[1]; [15],1.22
same,normalised cell number,[1]; [16],1.02
C[C@@H]1C[C@@H](O)[C@@H](O)CO1,red/green cell ratio (normalised),[1],1.05 (inactive)
same,normalised cell number,[1]; [15],0.91
same,normalised cell number,[1]; [16],0.96
